Source: the supplement of paper PMC10338343
± gives the standard deviation.

Key:
[1] = test system: MILI (PIWIL2) piRISC loaded with piRNA #1 (26 nt); assay: pre-steady-state target cleavage rate (min^-1); guide: piRNA #1 5'p-UGAGGUAGUAGGUUGUAUAGUAUCCA; higher = faster piRNA-guided slicing of the target; details: auxiliary factor: 500 nM mouse GTSF1
How it was run: (§1)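 The method was Cleave-'n-Seq, in which uncleaved targets from a transcribed, DNA-blocked target RNA library were sequenced after exposure to active affinity-purified piRISC carrying one synthetic guide, with or without GTSF1 partner protein. Reactions contained 0.1 nM library, 1 nM piRISC and, where present, 500 nM GTSF1 in HEPES–potassium acetate buffer at 33 °C for 0–8 or 0–960 min. Reads were normalised to depth and to weakly complementary targets, three trials were pooled, and k3 was capped at 0.0001 min^-1. The pre-steady-state cleavage rate came from a burst-and-steady-state fit.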

[2] = test system: EfPiwi piRISC loaded with piRNA #1 (26 nt); assay: pre-steady-state target cleavage rate (min^-1); auxiliary factor: 500 nM Ephydatia muelleri Gtsf1; guide: piRNA #1 5'p-UGAGGUAGUAGGUUGUAUAGUAUCCA; MIWI and MILI are mouse PIWI proteins and EfPiwi is from a freshwater sponge; tags in brackets are library labels; higher = faster piRNA-guided slicing of the target
How it was run: as §1

Sequence | pre-steady-state target cleavage rate [1] | pre-steady-state target cleavage rate [2]
GGAGAGGAAACUAUACAACCUUCUACCUCA | 0.00762 ± 0.006 | 0.00297 ± 0.0027
GGAGACCAUACUAUAGAACCUACUACGUCA | 0.0697 ± 0.013 | 0.00374 ± 0.0034
GGAGACGAUACUAUUCAACCUUCUACCUCA | 0.0105 ± 0.0025 | 0.00443 ± 0.0025
GGAGUGGAUACUCUACAACCUACUACCUCA | 0.194 ± 0.011 | 0.00588 ± 0.0041
GGAGUGGAUACUAUACUACCUACUAGCUCA | 0.0877 ± 0.012 | 0.0027 ± 0.0021
GGAGACCUAUCUAUACAACCUACUACCAGA | 0.104 ± 0.016 | 0.00327 ± 0.0026
GGAGAGGAUACUAUACAACACUACUACCUCA | 0.00372 ± 0.0023 | 0.00804 ± 0.0043
GGAGUGGAAACAAUACAACCUACUACCUCA | 0.184 ± 0.018 | 0.00713 ± 0.0044
GGAGUCGAUACUAUACAACCUACUAGCUCA | 0.0244 ± 0.0057 | 0.00304 ± 0.0019
GGAGUGGAUACUGAUACAACCUACUACCUCA | 0.144 ± 0.01 | 0.0129 ± 0.0062
GGAGAGGAUACUAUACAACCUACUACCUACA | 0.133 ± 0.016 | 0.00995 ± 0.0044
GGAGACGAUAGAAUACAACCUACUACCUCA | 0.137 ± 0.013 | 0.00812 ± 0.0043
GGAGACGAUACAAUACAACCUACUACCUGA | 0.116 ± 0.015 | 0.0025 ± 0.0015
GGAGACCUAACUAUACAACCCACUACCUCA | 0.0098 ± 0.0041 | 0.00404 ± 0.0036
GGAGUGGAUACUAUACAACCUACUACCUCA [g2:g26:cont:t1A] | 0.2 ± 0.011 | 0.176 ± 0.056
GGAGUGGAAACUAUACUACCUACUACCUCA | 0.193 ± 0.016 | 0.00676 ± 0.0042
GGAGUGGUAACUAUACAACCUACUACCUCA | 0.141 ± 0.016 | 0.0157 ± 0.0069
GGAGUGGAUAUCUAUACAACCUACUACCUCA | 0.0708 ± 0.0091 | 0.00883 ± 0.0052
GGAGACGAUUCUAUACAACCAACUACCUCA | 0.00752 ± 0.0023 | 0.00258 ± 0.0018
GGAGAGGAUACUAUACGACCUACUACCUCA | 0.121 ± 0.0093 | 0.117 ± 0.05
GGAGAGGAUACUAUUCAACGUACUACCUCA | 0.0162 ± 0.0029 | 0.00415 ± 0.0012
GGAGAGGAUACUAUACAACCUACUCCCUCA | 0.0191 ± 0.006 | 0.00429 ± 0.0017
GGAGAGGAUACUAAACAACCUACUUCCUCA | 0.0102 ± 0.0039 | 0.00239 ± 0.0016
GGAGACCAUACUAUACAUCCUACUACCUCA | 0.302 ± 0.025 | 0.00918 ± 0.0027
GGAGUGGAUACUAUACAACCUACUCCCUCA | 0.0191 ± 0.0045 | 0.00426 ± 0.0017
GGAGAGGAUACUAUACAACCUCACUACCUCA | 0.00456 ± 0.0027 | 0.00378 ± 0.0026
GGAGAGGAUACUAUACAACCUACUACGCUCA | 0.0912 ± 0.013 | 0.00523 ± 0.0019

Sequence | pre-steady-state target cleavage rate [1] | pre-steady-state target cleavage rate [2]
GGAGACGAUACUUAUCAACCUACUACCUCA | 0.148 ± 0.013 | 0.00522 ± 0.0041
GGAGAGGAUACUAUACUACCUACUACCUGA | 0.0973 ± 0.013 | 0.00353 ± 0.002
GGAGUGGAUACAAUACAACCAACUACCUCA | 0.00919 ± 0.0019 | 0.00289 ± 0.0015
GGAGACGAUACUAUACAACCAAGUACCUCA | 0.00441 ± 0.0027 | 0.00215 ± 0.0019
GGAGACGAUACAUUACAACCUACUACCUCA | 0.173 ± 0.015 | 0.00848 ± 0.0035
GGAGUGGAUACUAUACUACCUAGUACCUCA | 0.0719 ± 0.013 | 0.00311 ± 0.0019
GGAGACGAUACUAUGACAACCUACUACCUCA | 0.186 ± 0.017 | 0.00896 ± 0.0044
GGAGACGAAACUAAACAACCUACUACCUCA | 0.145 ± 0.022 | 0.00324 ± 0.0032
GGAGACCAUACUAUACAACCUACUACCAUCA | 0.168 ± 0.027 | 0.0041 ± 0.0029
GGAGACCUAACUCUACAACCUACUACCUCA | 0.114 ± 0.031 | 0.0071 ± 0.0032
GGAGACGAUACUAUUCUACCUACUACCUCA | 0.173 ± 0.012 | 0.00416 ± 0.0035
GGAGAGGCAUACUAUACAACCUACUACCUCA | 0.177 ± 0.014 | 0.0477 ± 0.017
GGAGACCUAACGUAUACAACCUACUACCUCA | 0.0292 ± 0.012 | 0.0505 ± 0.021
GGAGACCUAUCUGAUACAACCUACUACCUCA | 0.0421 ± 0.0081 | 0.00758 ± 0.0035
GGAGUCGAUACUAUACAACCUACUACCUGA | 0.0703 ± 0.011 | 0.00547 ± 0.0021
GGAGACGAUACUAUUCAACCUACUACCACA | 0.161 ± 0.014 | 0.00322 ± 0.0017
GGAGACCAUACUAUACAACCUACAUACCUCA | 0.146 ± 0.018 | 0.00306 ± 0.0029
GGAGACCUAUCUAUACAACCUACUACCUCCA | 0.0927 ± 0.0097 | 0.0208 ± 0.0083
GGAGUGGUUACUAUACAACCUACUAGCUCA | 0.0259 ± 0.0059 | 0.00221 ± 0.001
GGAGUAGAUACUAUACAACCUACUACCUCA | 0.186 ± 0.0093 | 0.158 ± 0.057
GGAGAGGAUACCAUACAACCUACUACCUCA | 0.167 ± 0.021 | 0.0957 ± 0.032
GGAGACGAUACUAUACAACCAACUACGUCA | 0.00504 ± 0.0028 | 0.00251 ± 0.0018
GGAGACGAUACUAUACCAACCUACUACCUCA | 0.0605 ± 0.013 | 0.0123 ± 0.0043
GGAGAGGAUACUAUACAAGCUACUACGUCA | 0.19 ± 0.02 | 0.00403 ± 0.0018
GGAGAGGAUACUAUACAACCUACUACCUCCA | 0.152 ± 0.011 | 0.142 ± 0.054
GGAGACGAUACUAUACAACCUACUAGCUGA | 0.0101 ± 0.0055 | 0.00481 ± 0.0027
GGAGAGGAUACUAUACAACCUACUACUCA | 0.109 ± 0.017 | 0.00563 ± 0.0029
